The results in this text go back to the OligoGym collection.
Further: reference of the scale not given here.

For one experiment, the target named is ENO2. In words: pooled miR-30 sensor sort-seq; sequence = guide strand. As to conditions: shRNA.
Sequence TATAGAGATCCACCTCCACTGT registered a sensor-assay potency score (higher = more potent) of -0.931.

For TTGGATGGCTTCAGTGACCGAG, the sensor-assay potency score (higher = more potent) came out at 0.159.

TTGATGACTCCCTTGAGTGTAT came in with a sensor-assay potency score (higher = more potent) of -0.705.

For TTTGCCTAAGTAACGCTGTTTG, the sensor-assay potency score (higher = more potent) was -1.32.

TTCTCTTGCTCCACCACAGAGA displayed a sensor-assay potency score (higher = more potent) of -1.02.

With TACATTGGCTGTGAACTTGGAC, the sensor-assay potency score (higher = more potent) worked out at 0.428.

The sequence TAGAGATCCACCTCCACTGTGG registered a sensor-assay potency score (higher = more potent) of 0.0832.

The sequence ATTGGTGGCATCCTTGCCGTAT gave a sensor-assay potency score (higher = more potent) of -0.654.

In turn, TCTAACACCTCAGCACACCAAC had a sensor-assay potency score (higher = more potent) of -0.842.

The sequence TTGAGCAGCAGACAGTTGCAGG came in with a sensor-assay potency score (higher = more potent) of -0.936.

In turn, TATTTGTCCTTGATGACTCCCT had a sensor-assay potency score (higher = more potent) of 0.308.

TTGGATTTGTTCTCAGTCCCAT had a sensor-assay potency score (higher = more potent) of 0.271.

Sequence TAGACCTCTGCACCTAGTCGCA had a sensor-assay potency score (higher = more potent) of -1.03.

Sequence TTTGTCTCCATCCCTCAGCTCC yielded a sensor-assay potency score (higher = more potent) of -0.755.

Sequence TTGAGTGTATGGTAGACCTCTG yielded a sensor-assay potency score (higher = more potent) of -0.0986.

In turn, TAGTCCCTGACAAAGTCCTGGT gave a sensor-assay potency score (higher = more potent) of -0.652.

Sequence TTCAGTGACCGAGCCGATCTGG gave a sensor-assay potency score (higher = more potent) of -0.433.

Turning to TTCCTCAATTCTCATGAGCTGG, the sensor-assay potency score (higher = more potent) is -0.892.

Take TGATGTATCGGGAAGGATCAGT: the sensor-assay potency score (higher = more potent) was -0.0535.

The sequence TTGTCCTTGATGACTCCCTTGA registered a sensor-assay potency score (higher = more potent) of -0.328.

Sequence TATGGTAGACCTCTGCACCTAG gave a sensor-assay potency score (higher = more potent) of 0.499.

TTTTGGGTTGGTCACTGTCAGG: the sensor-assay potency score (higher = more potent) was -1.77.

TTGGCTGTGAACTTGGACCAGG came in with a sensor-assay potency score (higher = more potent) of -0.413.

Regarding TTTCTCTTGCTCCACCACAGAG, the sensor-assay potency score (higher = more potent) was -1.22.

In another experiment the target is ENPP7. Described as above. The settings on record: shRNA.
The sequence TTGTAGACGTGGAGCTTGGGGT registered a sensor-assay potency score (higher = more potent) of -0.738.

For the sequence TTGTAGTTGTGTGCGATGCCTT, the sensor-assay potency score (higher = more potent) was -0.915.

Regarding TCGCTCTCCACTCCGTCTCATT, the sensor-assay potency score (higher = more potent) is -1.59.

The sequence TTGAACTGGACGTTAATTCTCC returned a sensor-assay potency score (higher = more potent) of -0.264.

TTTAGGGAGCAGCATCCCGTTT had a sensor-assay potency score (higher = more potent) of -1.36.

TACATGTTGTGAACCACCCCGT had a sensor-assay potency score (higher = more potent) of -0.259.

Sequence TTCATGTCCATGTCCTTGTTGT registered a sensor-assay potency score (higher = more potent) of -0.0468.

As to TTGTCCACGGTCGTCATGCCGT, the sensor-assay potency score (higher = more potent) is -1.22.

Take TAGTCCAGGAGCTCAAACTCGA: the sensor-assay potency score (higher = more potent) is -0.814.

In the case of TAGGGCAGCTTCACCTTGCTGG, the sensor-assay potency score (higher = more potent) was -0.078.

The sequence TTGCGCGCGATGCTCTCCCGGA came in with a sensor-assay potency score (higher = more potent) of -1.29.

TTCTTGTAGACGTGGAGCTTGG yielded a sensor-assay potency score (higher = more potent) of -0.97.

In the next experiment the target is ENTHD1. The description is as above. The settings on record: shRNA.
As for TTAAGTTCTTGGATCACTGTGC, the sensor-assay potency score (higher = more potent) came to 0.62.

TAGAAAACAATATAGAGTGGGA: the sensor-assay potency score (higher = more potent) stood at 0.012.

With TATACTTCTTCTCTGAAGCAGA, the sensor-assay potency score (higher = more potent) was -0.435.
